Source: PubChem BioAssay
S2 tox = viability counter-screen for ATXN expression inhibitors; S2 cells (HEK-293 line with an ATXN2-luciferase reporter) viability, CellTiter-Fluor protease fluorescence, 24 h; Potency, µM (doses to about 56.7 µM), usual class: cytotoxic; 400,000 tested, 0.49% active; also: nearly all actives have a fitted effect of over 40% in size
GLP-1R inv ag = GLP-1 receptor (human) inverse agonism | P43220 | HEK293 GLP-1R CRE-luciferase, luminescence, 24 h; GLP-1R form is constitutively active | Potency, µM (highest dose often 38.3 µM), for the others: at the top dose activity change, negative = inhibition, most hits filed as inhibitors | 410,000 tested, 1.6% active | AID 624417; also: % is scaled to controls: 0 for no effect and ±100 for the full control effect; nearly all actives have a fitted effect of over 55% in size
Target sequence (P43220 whole entry, looked up): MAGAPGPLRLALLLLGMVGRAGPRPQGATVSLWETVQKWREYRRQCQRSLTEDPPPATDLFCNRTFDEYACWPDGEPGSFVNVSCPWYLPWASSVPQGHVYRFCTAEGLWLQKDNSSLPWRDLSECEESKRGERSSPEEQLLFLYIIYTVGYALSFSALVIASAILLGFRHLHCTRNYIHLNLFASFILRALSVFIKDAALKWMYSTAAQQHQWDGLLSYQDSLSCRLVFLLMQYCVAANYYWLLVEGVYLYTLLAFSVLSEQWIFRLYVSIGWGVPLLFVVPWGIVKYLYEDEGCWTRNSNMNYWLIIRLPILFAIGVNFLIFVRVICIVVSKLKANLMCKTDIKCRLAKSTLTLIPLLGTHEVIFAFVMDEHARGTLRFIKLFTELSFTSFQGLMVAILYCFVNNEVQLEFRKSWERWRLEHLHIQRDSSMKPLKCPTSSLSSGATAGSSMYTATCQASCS
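Cells are plated, allowed 12 hours at 37 deg C, then treated with compounds for 24 hr before luciferase detection reagent is added and luminescence is read after 12 min at room temperature. The HEK293 line carries constitutively active GLP-1R with a cAMP-responsive reporter.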
HepG2 viability = kills HepG2 cells in TGF-b inhibitor counter-screen. HepG2 CAGA-GFP viability, ATP luminescence, 18 h. Potency, µM (titrated, usually from 46.1 µM), for the others: at the top dose activity change, negative = cytotoxicity, usual class: cytotoxic. 410,000 tested, 0.76% active
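CellTiter-Glo luminescence gave cytotoxicity after 18 hours at 37 degrees C. The cells were HepG2 CAGA-GFP in 1% FBS DMEM, stimulated with 500 pg/mL TGF-beta after compound addition. %Activity was normalised to no-cell wells (complete cell-killing) and DMSO (no toxicity), and curves were fitted and classified.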
TGFb SMAD3 inh = blocks TGF-b signaling. AID 588855. 410,000 tested, 1.2% active. HepG2 CAGA-GFP TGF-b/SMAD3 reporter, GFP fluorescence, 18 h; TGF-beta stimulated, 500 pg/mL final. Potency, µM (series often up to 46.1 µM), for the others: at the top dose activity, negative = inhibition, actives largely listed as inhibitors; also: % is scaled to controls: 0 for no effect and ±100 for the full control effect; nearly all actives have a fitted effect of over 65% in size
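HEPG2 CAGA-GFP reporter cells (1000/well, DMEM with 1% FBS) received compounds, then recombinant TGF-beta at 500 pg/mL final for 18 hours at 37 degrees C. Per-cell GFP summed per well was normalised to unstimulated and stimulated DMSO controls before curve fitting.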
ATXN2 expr inh = reduces ATXN2 reporter expression in HEK-293 cells; HEK-293 ATXN2-luciferase reporter, luminescence, 24 h; Potency, µM (doses to about 57 µM), for the others: top-dose activity change, negative = inhibition, usual class: inhibitors; 360,000 tested, 0.72% active; also: % is scaled to controls: 0 for no effect and ±100 for the full control effect; nearly all actives have a fitted effect of over 55% in size
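ATXN2-luciferase reporter cells (luciferase flanked by upstream and downstream ATXN2 gene portions) were treated 24 h at 37 °C with compounds at up to 57 uM. SteadyGlo luminescence gave expression; GF-AFC fluorescence gave viability.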
GLP1R ag = activates the human GLP-1 receptor. HEK293 GLP-1R CRE-luciferase, luminescence, 4-6 h; cells express a hypersensitive GLP-1R form. Potency, µM (series often up to 45.6 µM), inactives show at the highest dose activation, most hits filed as activators. 380,000 tested, 0.007% active. AID 624172; also: % of control where 0% means no effect
The depositor's hits bear a star; i = inactive; u = inconclusive; x = no result shown; [ ] = another dose, or the depositor's remark. Rows were chosen to be rich in hits. Some 3.7% of all compounds tested hit in one or more screens of this group. Calls follow the shape of the dose curve; as a rule, active = well fitted curve in the direction sought with a large enough effect; inconclusive = small, poorly fitted or top-dose-only effect, or another doubt; inactive = no such curve, though single readings can be large; an effect the other way counts as inactive or inconclusive. Potency is read from the fitted curve at half-maximal effect.

SMILES	S2 tox	GLP-1R inv ag	HepG2 viability	TGFb SMAD3 inh	ATXN2 expr inh	GLP1R ag
Cc1ccc(C)c(S(=O)(=O)NCCc2csc(-c3ccc(Cl)cc3)n2)c1	u	u	-94%	11µM*	u	x
NCCCC(N)CC(=O)NCC1NC(=O)C(CO)NC(=O)C(N)CNC(=O)C(C2CCN=C(N)N2)NC(=O)/C(=C/NC(N)=O)NC1=O (stereo not drawn)	x	x	x	x	x	-1%
CC(=O)N/C(=C/c1ccccc1)c1sc2ccccc2[n+]1CCCCI	x	x	3%	12%	x	x
CCCC[C@H](CC)CN1CN(C[C@@H](CC)CCCC)CC(C)(N)C1	x	x	x	x	x	-3%[19.8 µM]
C[C@H](NCc1ccc(OCc2cccc(F)c2)cc1)C(N)=O	x	x	x	x	19µM*	x
O=C(/C=C\Nc1ccccn1)c1ccccc1	i	u	-36%	28%	5%	-36%
O=C(Nc1cccc(Cl)c1Cl)c1cc(S(=O)(=O)N2CCC3(CC2)OCCO3)ccc1F	x	10%	10%	33%	x	x
CC(Nc1nc(-c2ccccc2)nc2ccccc12)c1ccccc1 (stereo not drawn)	u	u	-28%	u	-6%	14%
Cn1c(=O)oc2cc(S(=O)(=O)NC(Cc3ccccc3)C(=O)Nc3ccc(F)cc3)ccc21 (stereo not drawn)	i	5%	-13%	-15%	2%	x
C1=Cc2ccccc2/C1=C\c1cc[cH-]c1.[Fe+2].c1cc[cH-]c1	x	x	1%	u	x	x
Nc1nc(Nc2ccc(S(N)(=O)=O)cc2)nn1C(=O)c1c(F)cccc1F	x	x	x	x	12µM*	x
O=C(c1cccc(Cl)c1)N1CCN(c2ccc3c(c2)C2CC3CCN2C(=O)OCc2ccccc2)CC1 (stereo not drawn)	u	u	0%	11µM*	0%	-2%
CCCCCN1CSC(=S)N(Cc2ccccc2)C1	u	13µM*	-9%	10µM*	-30%	0%
COc1ccccc1-c1oc2ccccc2c1C#CC1(O)CCCCC1	i	u	-41%	u	-13%	23%
CC(=O)c1ccc(NC(=O)Nc2ccc(NS(=O)(=O)c3ccc(C)cc3)cc2)cc1	i	u	-54%	u	0%	-12%
CCCC(=O)N1CCN(c2ccc(NC(=O)c3cc4ccccc4o3)cc2Cl)CC1	18µM*	u	-9%	-12%	14µM*	-35%
CC1=NN(c2ccccc2)C(=O)/C1=C\C=C\c1ccccc1	u	18%	-56%	8.9µM*	u	-2%
COCCNC(=O)c1cc2c(Cl)nc3ccc(C)cc3c2s1	x	18%	-6%	12%	x	x
COc1ccc(CN2CC[C@H]3C=CC[C@@H](C(=O)NCc4cccnc4)[C@H]3C2=O)cc1OC	x	x	17%	0%	x	x
CCOC(=O)c1sc(NC(=O)Nc2cccc(Cl)c2)cc1C	u	3.5µM*	-28%	u	-33%	-13%
COc1ccccc1NC(=S)NC(=O)c1c(-c2ccccc2Cl)noc1C	i	4µM*	13%	-3%	x	6%
CCN1CCCC1CNC(=O)c1cc2c(-c3cccc(OC)c3)nn(C)c2s1 (stereo not drawn)	u	u	-39%	-3%	-3%	1%
CC1(S(=O)(=O)O)CC(=O)c2ccccc2C1=O (stereo not drawn)	x	1%	-103%	u	25µM*	-12%
Cc1onc(-c2ccccc2Cl)c1C(=O)NC(=S)Nc1ccc(C(C)C)cc1	i	4µM*	-14%	-22%	x	-5%
O=C(C[N+]12CN3CN(CN(C3)C1)C2)c1ccc(Br)cc1	x	x	-6%	-4%	x	x
SMILES	S2 tox	GLP-1R inv ag	HepG2 viability	TGFb SMAD3 inh	ATXN2 expr inh	GLP1R ag
NS(=O)(=O)c1ccc(N=Nc2ccc(O)c3ncccc23)cc1	10µM*	-39%	6.3µM*	8.9µM*	x	-4%
Cc1cccc(NC(=S)NNc2cccc(Cl)c2)c1	i	10µM*	-43%	u	-33%	9%
COc1cccc(C=NNC(=O)c2ccncc2)c1O	i	u	-11%	14%	10µM*	u
COc1ccc2[nH]c3c(=O)n(/N=C/[C@H]4C(C)C=C(C)CC4C)c(=O)[nH]c3c2c1 (stereo partly drawn)	13µM*	u	7.1µM*	5µM*	u	-6%
CCc1ccc2oc(-c3ccc(OC)cc3)cc(=Nc3c(C)n(C)n(-c4ccccc4)c3=O)c2c1	u	10µM*	-53%	u	u	-4%
CNc1cc(C(=O)O)nc2ccccc12	x	x	-35%	u	x	x
O=C1C(=O)c2ccccc2C(O)=C1CCCCl	x	u	2µM*	2.5µM*	25µM*	0%
Cc1ccc(C(=O)NCCc2nnc3n2CCN(Cc2cc(C)cc(C)c2)CC3)cc1	i	x	x	x	x	x
